Reference: PubChem BioAssay AID1159580 (chemical genetic matrix, 2015)
Values joined by “and” are separate entries in the source; they are usually repeats but may differ in a detail not shown here. Identical values can stand only once. Among all 5,500 compounds or so, about 2,000 (36%) were called active. About 18% were inconclusive and are not listed. No stated cut-off is given here; in the data, active means normalized growth mostly below about 0.91 (no sharp cut-off); inconclusive means no clear call, values can overlap the other calls; inactive means mostly above about 0.92. The list shows a part of the results.

Assay: chemical genetic growth profiling, strain panel (AID 1159580);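 further: tested at 20 µM; growth read once vehicle control cultures reached saturation at 30 °C; 1 = growth at the plate median or of vehicle wells; lower values mean less growth of the strain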
Conditions: S. cerevisiae deletion strains, growth OD

Measured: normalized growth

CCC(CCC(C)[C@H]1CCC2C3CC=C4C[C@@H](O)CC[C@]4(C)C3CC[C@@]21C)C(C)C (stereo partly drawn)
inactive: locus YAL013W, strain DEP1, hits give low values 0.998 | locus YAL021C, strain ccr4, hits give low values 1.01 | locus YAL026C, strain drs2, hits give low values 1.01 | locus YAL030W, strain snc1, hits give low values 1.01 | locus YBL061C, strain skt5, hits give low values 1.02 | locus YBR009C, strain hhf1, hits give low values 1.02 | locus YBR021W, strain FUR4, hits give low values 1.02 | locus YBR023C, strain chs3, hits give low values 1.01 | locus YBR171W, strain sec66, hits give low values 1.04 | locus YBR229C, strain ROT2, hits give low values 0.988 | locus YBR231C, strain swc5, hits give low values 1.01 | locus YBR279W, strain paf1, hits give low values 1.01 | locus YCL011C, strain gbp2, hits give low values 1.02 | locus YCL016C, strain dcc1, hits give low values 1.02 | locus YCL029C, strain bik1, hits give low values 0.999 | locus YCL061C, strain MRC1, hits give low values 1.02 | locus YCL069W, strain vba3, hits give low values 1.02 | locus YCR088W, strain abp1, hits give low values 1.02 | locus YDL005C, strain med2, hits give low values 1.02 | locus YDL035C, strain GPR1, hits give low values 1.05 | locus YDL040C, strain nat1, hits give low values 1.02 | locus YDL074C, strain BRE1, hits give low values 1.05 | locus YDL101C, strain DUN1, hits give low values 0.973 | locus YDL134C, strain PPH21, hits give low values 0.97 | locus YDL185W, strain tfp1, hits give low values 0.976 | locus YDL192W, strain arf1, hits give low values 1.02 | locus YDR001C, strain nth1, hits give low values 1.01 | locus YDR069C, strain doa4, hits give low values 1.03 | locus YDR101C, strain arx1, hits give low values 1.03 | locus YDR137W, strain rgp1, hits give low values 1.01 | locus YDR150W, strain NUM1, hits give low values 0.997 | locus YDR159W, strain sac3, hits give low values 1.04 | locus YDR162C, strain NBP2, hits give low values 0.994 | locus YDR195W, strain ref2 1.03 | locus YDR297W, strain sur2, hits give low values 1.03 | locus YDR318W, strain mcm21, hits give low values 0.986 | locus YDR334W, strain swr1, hits give low values 1.03 | locus YDR335W, strain msn5, hits give low values 1.01 | locus YDR388W, hits give low values 0.975 | locus YDR392W, strain spt3, hits give low values 1.02 | locus YDR502C, strain sam2, hits give low values 0.973 | locus YEL003W, strain gim4, hits give low values 1.01 | locus YEL037C, strain rad23, hits give low values 1.02 | locus YEL061C, strain CIN8 (second series), hits give low values 1.02 | locus YER015W, strain faa2, hits give low values 1.01 | locus YER016W, strain bim1, hits give low values 1.02 | locus YER110C, hits give low values 0.979 | locus YER111C, strain swi4, hits give low values 1.02 | locus YER155C, strain BEM2 (second series), hits give low values 1.04 | locus YER155C, strain BEM2, hits give low values 0.982 | locus YER167W, strain BCK2, hits give low values 1.01 | locus YFR010W, strain ubp6, hits give low values 1.02 | locus YGL078C, strain dbp3, hits give low values 0.983 | locus YGL086W, strain mad1, hits give low values 0.989 | locus YGL167C, strain pmr1, hits give low values 1.03 | locus YGL173C, strain kem1, hits give low values 1.02 | locus YGL227W, strain vid30, hits give low values 1.02 | locus YGL240W, strain doc1, hits give low values 1.03 | locus YGL248W, strain PDE1, hits give low values 0.978 | locus YGL253W, strain hxk2, hits give low values 1.02 | locus YGR135W, strain pre9, hits give low values 0.958 | locus YGR252W, strain gcn5, hits give low values 0.929 | locus YHR013C, strain ard1, hits give low values 1.04 | locus YHR027C, strain rpn1, hits give low values 1.01 | locus YHR030C, strain SLT2, hits give low values 0.996 | locus YHR079C, strain IRE1 (second series), hits give low values 0.987 | locus YHR079C, strain IRE1, hits give low values 0.984 | locus YHR094C, strain hxt1, hits give low values 0.984 | locus YHR129C, strain ARP1, hits give low values 0.994 | locus YHR142W, strain chs7, hits give low values 1.02 | locus YHR200W, strain rpn10, hits give low values 0.961 | locus YIL066C, strain RNR3, hits give low values 1.01 | locus YIL073C, strain SPO22, hits give low values 1.02 | locus YIL125W, strain kgd1, hits give low values 0.993 | locus YIR030C, strain dcg1, hits give low values 0.986 | locus YJL092W, strain hpr5, hits give low values 1.02 | locus YJL095W, strain BCK1 (second series), hits give low values 1.01 | locus YJL095W, strain BCK1, hits give low values 0.972 and 0.979 | locus YJL115W, strain asf1, hits give low values 1 | locus YJL129C, strain trk1, hits give low values 1.03 | locus YJL134W, strain LCB3, hits give low values 0.991 | locus YJL154C, strain vps35, hits give low values 1.02 | locus YJL164C, strain tpk1, hits give low values 1.01 | locus YJL166W, strain qcr8, hits give low values 1.02 | locus YJL168C, strain set2, hits give low values 0.988 | locus YJL187C, strain SWE1 (second series), hits give low values 0.977 | locus YJL187C, strain SWE1, hits give low values 1.01 | locus YJR043C, strain POL32, hits give low values 1.06 | locus YJR066W, strain TOR1, hits give low values 0.915 | locus YKL009W, strain mrt4, hits give low values 1.01 | locus YKL068W, hits give low values 0.981 | locus YKL085W, strain MDH1 (second series), hits give low values 0.998 | locus YKL085W, strain MDH1, hits give low values 0.998 | locus YKL160W, strain elf1, hits give low values 1.01 | locus YKR001C, strain vps1, hits give low values 1 | locus YKR026C, strain gcn3, hits give low values 1.02 | locus YKR091W, strain srl3, hits give low values 1.01 | locus YLL001W, strain dnm1, hits give low values 1.01 | locus YLL026W, hits give low values 1.02 | locus YLL041C, strain sdh2, hits give low values 1.01 | locus YLR027C, strain aat2, hits give low values 1.02 | locus YLR039C, strain RIC1, hits give low values 1.04 | locus YLR058C, strain SHM2, hits give low values 0.998 | locus YLR102C, strain apc9, hits give low values 0.976 | locus YLR113W, strain HOG1, hits give low values 0.97 | locus YLR221C, strain rsa3, hits give low values 1.01 | locus YLR258W, strain gsy2, hits give low values 1 | locus YLR262C, strain YPT6 (second series), hits give low values 1.03 | locus YLR262C, strain YPT6, hits give low values 1.05 | locus YLR268W, strain sec22, hits give low values 1.01 | locus YLR320W, strain mms22, hits give low values 1.03 | locus YLR342W, strain FKS1 (second series), hits give low values 1.08 | locus YLR342W, strain FKS1, hits give low values 1.03 | locus YLR357W, strain rsc2, hits give low values 1 | locus YLR370C, strain arc18, hits give low values 1.01 | locus YLR371W, strain rom2, hits give low values 1 | locus YLR384C, strain iki3, hits give low values 1.02 | locus YLR418C, strain cdc73, hits give low values 0.964 | locus YML016C, strain PPZ1, hits give low values 1 | locus YML032C, strain rad52, hits give low values 1.01 | locus YML120C, strain ndi1, hits give low values 1.01 | locus YML124C, strain tub3, hits give low values 0.986 | locus YMR058W, strain fet3, hits give low values 1.02 | locus YMR078C, strain ctf18, hits give low values 0.971 | locus YMR125W, strain sto1, hits give low values 1.01 | locus YMR129W, hits give low values 1.01 | locus YMR205C, strain PFK2, hits give low values 1.03 | locus YMR223W, strain ubp8, hits give low values 0.987 | locus YMR231W, strain pep5, hits give low values 0.997 | locus YMR307W, strain GAS1, hits give low values 0.996 | locus YNL067W, strain RPL9B, hits give low values 0.988 | locus YNL071W, strain lat1, hits give low values 1.01 | locus YNL128W, strain TEP1, hits give low values 1.01 | locus YNL153C, strain GIM3, hits give low values 0.986 | locus YNL183C, strain NPR1, hits give low values 0.905 | locus YNL209W, strain ssb2, hits give low values 1.01 | locus YNL233W, strain BNI4, hits give low values 0.968 | locus YNL248C, strain rpa49, hits give low values 1.01 | locus YNL250W, strain rad50, hits give low values 0.961 | locus YNL271C, strain bni1, hits give low values 0.974 | locus YNL298W, strain CLA4, hits give low values 0.993 | locus YNL307C, strain MCK1, hits give low values 0.978 | locus YNL322C, strain KRE1 (second series), hits give low values 1.01 | locus YNR049C, strain mso1, hits give low values 1.01 | locus YNR052C, strain pop2, hits give low values 0.973 | locus YOL006C, strain TOP1, hits give low values 1.1 | locus YOL012C, strain htz1 0.713 | locus YOL147C, strain pex11, hits give low values 0.989 | locus YOR001W, strain rrp6, hits give low values 1.03 | locus YOR061W, strain CKA2, hits give low values 1.02 | locus YOR069W, strain VPS5, hits give low values 0.99 | locus YOR070C, strain gyp1, hits give low values 1.05 | locus YOR080W, strain dia2, hits give low values 1.02 | locus YOR083W, strain WHI5, hits give low values 1.02 | locus YOR106W, strain vam3, hits give low values 1.02 | locus YOR136W, strain idh2, hits give low values 0.971 | locus YOR144C, strain elg1, hits give low values 0.988 | locus YOR184W, strain ser1, hits give low values 1.05 | locus YOR231W, strain MKK1, hits give low values 0.991 | locus YOR265W, strain rbl2, hits give low values 1.02 | locus YOR270C, strain vph1, hits give low values 1.03 | locus YOR290C, strain snf2, hits give low values 1.02 | locus YOR316C, strain cot1, hits give low values 0.978 | locus YPL051W, strain arl3, hits give low values 1.04 | locus YPL078C, strain atp4, hits give low values 1.01 | locus YPL106C, strain sse1, hits give low values 1.01 | locus YPL240C, strain hsp82, hits give low values 1.01 | locus YPL256C, strain CLN2, hits give low values 0.989 | locus YPR119W, strain clb2, hits give low values 0.97 | locus YPR141C, strain kar3, hits give low values 0.972 | locus YPR163C, strain tif3, hits give low values 0.979 | locus YPR167C, strain met16, hits give low values 0.97 | strain wtn01, hits give low values 1.01
